Several values for one entry are separate records, joined by “and”; a condition that tells them apart may be missing. Identical values can stand only once. Results filed as inconclusive are left out. Some compounds were tested as several samples or in several runs, with calls that do not always agree. Activity calls are given as the source filed them. Unless noted, calls come from the whole dose curve; as a rule, active = well fitted curve in the direction sought with a large enough effect in the repeat runs; inconclusive = weak or mixed curves; inactive = no such curve, though single readings can be large; an effect the other way counts as inactive or inconclusive.
How the values were obtained:
[1] = qHTS assay to identify small molecule antagonists of the glucocorticoid receptor (GR) signaling pathway - cell viability counter screen (AID 720693); note: nearly all actives have a fitted effect of over 55% in size
[2] = qHTS assay for identifying genotoxic compounds that show differential cytotoxicity against isogenic chicken DT40 cell lines with known DNA damage response pathways - wild type cell line (AID 743012); note: nearly all actives have a fitted effect of over 60% in size; note: potency is the fitted concentration of half-maximal effect
Method in brief: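 300 wt DT40 cells/well; cpd (DMSO) pintool-transferred after ~0.5 h at 37 C/5% CO2; 40 h incubation; CellTiter-Glo added, 30 min RT; luminescence read.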

[3] = qHTS assay for identifying genotoxic compounds that show differential cytotoxicity against isogenic chicken DT40 cell lines with known DNA damage response pathways - Rev3 mutant cell line (AID 743014); note: nearly all actives have a fitted effect of over 55% in size; note: potency is the fitted concentration of half-maximal effect
[4] = qHTS assay to identify small molecule antagonists of the androgen receptor (AR) signaling pathway - cell viability counter screen (AID 743033; note: nearly all actives have a fitted effect of over 45% in size)
[5] = qHTS assay to identify small molecule antagonists of the androgen receptor (AR) signaling pathway using the MDA cell line - cell viability counter screen (AID 743041; note: nearly all actives have a fitted effect of over 45% in size)
Method in brief: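 qHTS viability read-out; MDA-kb2 AR-luc; R1881-stimulated; 16 h exposure at 37C, 0% CO2; CellTiter-Fluor, 30 min; fluorescence intensity.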

[6] = qHTS assay to identify small molecule antagonists of the thyroid receptor (TR) signaling pathway - cell viability counter screen (AID 743064); note: nearly all actives have a fitted effect of over 50% in size; note: potency is the fitted concentration of half-maximal effect
Method in brief: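 Compounds were tested on GH3.TRE-Luc cells in the presence of T3 at 1 nM final. Following 23.5 h at 37 °C, cell viability was quantified by CellTiter-Fluor.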

[7] = qHTS assay to identify small molecule antagonists of the thyroid receptor (TR) signaling pathway (AID 743065); note: series mostly up to about 70 µM; nearly all actives have a fitted effect of over 55% in size
Method in brief: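 GH3.TRE-Luc rat pituitary cells carrying two TR response elements driving luciferase were plated for 4 h, given compound plus 1 nM T3 (final), and incubated 23.5 h at 37 C. ONE-Glo luminescence measured reporter inhibition; CellTiter-Fluor fluorescence tracked cytotoxicity.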

[8] = tested on: thyroid hormone receptor (rat, GH3 cells); assay: qHTS assay to identify small molecule agonists of the thyroid receptor (TR) signaling pathway (AID 743066; calls by dose curve)
[9] = qHTS assay to identify small molecule antagonists of the estrogen receptor alpha (ER-alpha) signaling pathway - cell viability counter screen (AID 743074; calls by dose curve; note: nearly all actives have a fitted effect of over 45% in size; note: potency is the fitted concentration of half-maximal effect)
[10] = qHTS assay to identify small molecule antagonists of the estrogen receptor alpha (ER-alpha) signaling pathway using the BG1 cell line - cell viability counter screen (AID 743081);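 note: compound given together with 17beta-estradiol as the ER stimulus; series mostly up to about 70 µM; nearly all actives have a fitted effect of over 45% in size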
[11] = qHTS assay for identifying genotoxic compounds that show differential cytotoxicity against isogenic chicken DT40 cell lines with known DNA damage response pathways - Rad54/Ku70 mutant cell line (AID 743015); note: nearly all actives have a fitted effect of over 60% in size; note: potency is the fitted concentration of half-maximal effect
[12] = biological target: Estrogen receptor (Homo sapiens) (UniProt P03372); assay: qHTS assay to identify small molecule antagonists of the estrogen receptor alpha (ER-alpha) signaling pathway (AID 743069; active = well fitted curve in the direction sought with a large enough effect in the signal ratio in the repeat runs, not every such curve was filed as active; the % refers to the signal ratio)
Method in brief: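 Screening used a UAS-driven beta-lactamase reporter integrated into HEK293 cells expressing ER-alpha, stimulated with 17beta-estradiol alongside test compounds over 18 hr at 37C; signal came from LiveBLAzer B/G FRET fluorescence.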

[13] = biological target: Estrogen receptor (Homo sapiens) (UniProt P03372); assay: qHTS assay to identify small molecule agonists of the estrogen receptor alpha (ER-alpha) signaling pathway (AID 743075; calls by dose curve)
[14] = biological target: Estrogen receptor (Homo sapiens) (UniProt P03372); assay: qHTS assay to identify small molecule agonists of the estrogen receptor alpha (ER-alpha) signaling pathway using the BG1 cell line (AID 743079); note: nearly all actives have a fitted effect of over 20% in size; note: potency is the fitted concentration of half-maximal effect
[15] = qHTS assay to identify small molecule antagonists of the estrogen receptor alpha (ER-alpha) signaling pathway using the BG1 cell line (AID 743080; calls by dose curve;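 note: BG1 cells stimulated with 17beta-estradiol alongside compound; nearly all actives have a fitted effect of over 25% in size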; note: potency is the fitted concentration of half-maximal effect)
Method in brief: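 BG1-Luc-4E2 cells (endogenous full-length ER-alpha, 4xERE luciferase) hormone-starved 5 days in charcoal-stripped FBS, plated 4,000/well for 24 h, then compound plus 17beta-estradiol for 21.5 h at 37 C; ONE-Glo luminescence read.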

Aromatase (Homo sapiens) = Aromatase (Homo sapiens) (UniProt P11511); assay: qHTS assay to identify aromatase inhibitors (AID 743083); note: nearly all actives have a fitted effect of over 55% in size; note: potency is the fitted concentration of half-maximal effect
[16] = qHTS assay to identify aromatase inhibitors - cell viability counter screen (AID 743084)
[17] = biological target: Androgen receptor (Homo sapiens) (UniProt P10275); assay: qHTS assay to identify small molecule antagonists of the androgen receptor (AR) signaling pathway (AID 743035; active = well fitted inhibition curve with a large enough effect in the signal ratio in the repeat runs, not every such curve was filed as active; the % refers to the signal ratio; note: potency is the fitted concentration of half-maximal effect)
Method in brief: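 In this cell-based reporter screen, compounds were tested in concentration series against R1881-activated HEK293 cells expressing beta-lactamase under UAS control; after 16 h at 37C, FRET substrate was added and fluorescence read 2 h later.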

[18] = biological target: Androgen receptor (Homo sapiens) (UniProt P10275); assay: qHTS assay to identify small molecule agonists of the androgen receptor (AR) signaling pathway using the MDA cell line (AID 743040; note: nearly all actives have a fitted effect of over 20% in size)
Method in brief: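 Agonist activity is measured as luciferase luminescence in human MDA-kb2 cells whose MMTV reporter responds to both AR and GR. Compounds in DMSO incubate 16 h at 37C, 0% CO2, and ONE-Glo is read after 30 min.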

[19] = biological target: Androgen receptor (Homo sapiens) (UniProt P10275); assay: qHTS assay to identify small molecule antagonists of the androgen receptor (AR) signaling pathway using the MDA cell line (AID 743042; note: nearly all actives have a fitted effect of over 55% in size)
Method in brief: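 MDA-kb2 cells (human breast carcinoma, stably carrying an MMTV-luciferase reporter responsive to AR and GR) were plated at 3,000 cells/well and preincubated 5 hr at 37C, then given compound plus R1881 agonist for 16 h. ONE-Glo luminescence was read.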

Measured: Potency

Aromatase (Homo sapiens), sequence (P11511 whole entry, looked up): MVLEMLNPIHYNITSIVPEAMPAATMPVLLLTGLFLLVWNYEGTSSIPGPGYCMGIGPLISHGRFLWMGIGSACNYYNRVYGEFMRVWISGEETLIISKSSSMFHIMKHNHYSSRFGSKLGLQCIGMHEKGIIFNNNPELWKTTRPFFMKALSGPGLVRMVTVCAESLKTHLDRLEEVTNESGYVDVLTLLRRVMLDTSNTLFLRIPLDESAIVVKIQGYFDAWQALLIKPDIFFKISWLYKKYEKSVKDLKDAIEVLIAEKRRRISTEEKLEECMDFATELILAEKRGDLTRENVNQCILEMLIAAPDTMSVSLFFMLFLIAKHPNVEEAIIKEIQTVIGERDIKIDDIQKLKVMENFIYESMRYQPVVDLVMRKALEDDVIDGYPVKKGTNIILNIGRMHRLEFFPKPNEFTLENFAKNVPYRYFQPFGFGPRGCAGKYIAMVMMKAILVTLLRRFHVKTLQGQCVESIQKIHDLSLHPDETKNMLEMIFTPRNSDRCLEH
Androgen receptor (Homo sapiens), sequence (P10275 whole entry, looked up): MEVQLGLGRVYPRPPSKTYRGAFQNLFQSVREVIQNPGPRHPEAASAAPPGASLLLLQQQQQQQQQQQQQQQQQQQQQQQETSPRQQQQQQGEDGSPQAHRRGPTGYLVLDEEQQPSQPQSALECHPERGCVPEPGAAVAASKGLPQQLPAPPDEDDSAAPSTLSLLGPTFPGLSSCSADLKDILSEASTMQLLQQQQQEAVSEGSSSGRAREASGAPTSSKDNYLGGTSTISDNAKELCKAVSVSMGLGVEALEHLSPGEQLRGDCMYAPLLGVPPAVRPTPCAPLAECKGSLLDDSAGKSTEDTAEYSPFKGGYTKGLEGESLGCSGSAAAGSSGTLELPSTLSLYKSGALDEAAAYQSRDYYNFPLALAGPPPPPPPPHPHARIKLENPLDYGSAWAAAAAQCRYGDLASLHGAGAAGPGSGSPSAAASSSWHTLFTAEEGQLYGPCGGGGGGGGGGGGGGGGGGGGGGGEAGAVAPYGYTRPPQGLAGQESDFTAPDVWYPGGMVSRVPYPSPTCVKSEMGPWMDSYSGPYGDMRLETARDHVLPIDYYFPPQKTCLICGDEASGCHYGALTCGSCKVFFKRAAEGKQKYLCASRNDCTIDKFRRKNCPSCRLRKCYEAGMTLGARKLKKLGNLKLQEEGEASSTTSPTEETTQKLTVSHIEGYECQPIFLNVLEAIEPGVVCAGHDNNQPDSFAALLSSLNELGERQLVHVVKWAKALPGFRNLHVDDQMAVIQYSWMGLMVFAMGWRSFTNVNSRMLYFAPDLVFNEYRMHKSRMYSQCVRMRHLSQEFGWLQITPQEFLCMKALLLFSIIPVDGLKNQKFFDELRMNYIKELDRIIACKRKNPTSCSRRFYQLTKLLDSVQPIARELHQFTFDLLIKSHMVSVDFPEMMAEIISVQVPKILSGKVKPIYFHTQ
Estrogen receptor (Homo sapiens), sequence (P03372 whole entry, looked up): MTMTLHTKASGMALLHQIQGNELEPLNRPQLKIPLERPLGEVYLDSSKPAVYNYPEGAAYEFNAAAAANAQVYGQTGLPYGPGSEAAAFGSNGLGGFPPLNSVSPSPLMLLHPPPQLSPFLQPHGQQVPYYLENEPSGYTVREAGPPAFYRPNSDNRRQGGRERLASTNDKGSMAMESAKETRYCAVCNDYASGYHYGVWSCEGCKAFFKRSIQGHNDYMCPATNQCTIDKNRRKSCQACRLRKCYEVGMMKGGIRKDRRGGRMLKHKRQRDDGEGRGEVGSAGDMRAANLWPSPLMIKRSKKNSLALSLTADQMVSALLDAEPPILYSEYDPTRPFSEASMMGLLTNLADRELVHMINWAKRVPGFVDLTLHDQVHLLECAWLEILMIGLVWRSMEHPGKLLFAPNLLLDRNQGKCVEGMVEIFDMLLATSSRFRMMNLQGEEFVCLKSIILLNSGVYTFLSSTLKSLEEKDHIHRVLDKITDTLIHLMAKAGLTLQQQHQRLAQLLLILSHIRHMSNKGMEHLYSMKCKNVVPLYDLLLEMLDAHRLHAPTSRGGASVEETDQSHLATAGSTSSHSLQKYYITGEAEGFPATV

OCCN(CCO)CCO
inactive: [1] | [2] | [3] | [4] | [5] | [6] | [7] | [8] | [9] | [10]

CNC(=O)Oc1ccccc1OC(C)C
not listed: [4] | [17] | [18] | [19]
inactive: all other assays above

CC(Oc1ccc(Cl)cc1Cl)C(=O)O (centres undefined)
not listed: [11] | [17] | [18] | [19]
inactive: all other assays above

CN(C)N=O
inactive: [1] | [2] | [3] | [4] | [5] | [6] | [8] | [9] | [10] | Aromatase (Homo sapiens) | [16]

NCC(O)c1ccc(O)cc1 (centres undefined)
inactive: [1] | [2] | [3] | [4] | [5] | [6] | [8] | [9] | [10] | Aromatase (Homo sapiens) | [16]

CC(C)(C)OOC(C)(C)C
not listed: [4] | [6] | [11] | [17] | [18] | [19]
inactive: all other assays above

O=c1ccc(=O)[nH][nH]1
not listed: [4] | [11] | [12] | [13] | [14] | [15]
inactive: all other assays above

Clc1ccccc1Cl
not listed: [11] | [12] | [13] | [14] | [15] | [17] | [18] | [19]
inactive: all other assays above

CC(C)NC(=O)N1CC(=O)N(c2cc(Cl)cc(Cl)c2)C1=O
active: [3] 54.5 µM
not listed: [4] | [6] | [11] | [17] | [18] | [19]
inactive: all other assays above

O=c1n(Cl)c(=O)n(Cl)c(=O)n1Cl
not listed: [4] | [11] | [17] | [18] | [19]
inactive: all other assays above

C1CN2CCN1CC2
inactive and 4.36 µM (active): [9]
not listed: [7] | [11] | [17] | [18] | [19]
inactive: all other assays above

c1ccc2c(c1)Oc1ccccc1O2
inactive: [1] | [2] | [3] | [4] | [5] | [6] | [8] | [9] | [10] | Aromatase (Homo sapiens) | [16]

CCOP(=S)(OCC)SCCSCC
not listed: [3] | [12] | [13] | [14] | [15] | [17] | [18] | [19]
inactive: all other assays above

CON(C)C(=O)Nc1ccc(Cl)c(Cl)c1
inactive and 54.5 µM (active): [11]
not listed: [2] | [7] | [15] | [17] | [18] | [19]
inactive: all other assays above

CC(C)=C[C@@H]1[C@@H](C(=O)OCc2coc(Cc3ccccc3)c2)C1(C)C
inactive and 27.3 µM (active): [2]
inactive and 34.4 µM (active): [3]
not listed: [7] | [11] | [17] | [18] | [19]
inactive: all other assays above

CN1C(=O)CN=C(c2ccccc2)c2cc(Cl)ccc21
inactive: [1] | [2] | [3] | [5] | [6] | [8] | [9] | [10] | [16]

O=c1[nH]c2ccccc2c(=O)o1
not listed: [7] | [11] | [17] | [18] | [19]
inactive: all other assays above

C[C@]12CC[C@H]3[C@@H](CC[C@@]45O[C@@H]4C(O)=C(C#N)C[C@]35C)[C@@H]1CC[C@@H]2O
inactive and 61.1 µM (active): [2]
inactive and 27.3 µM (active): [3]
inactive: [1] | [4] | [5] | [9] | [10] | Aromatase (Homo sapiens) | [16]

Cc1cc(-c2cc(C)c(N)c(C)c2)cc(C)c1N
not listed: [7] | [11] | [17] | [18] | [19]
inactive: all other assays above

O=[N+]([O-])c1ccc(Oc2ccc(Cl)cc2Cl)cc1
inactive and 61.1 µM (active): [2] | [3]
inactive: [1] | [4] | [5] | [6] | [8] | [9] | [10] | Aromatase (Homo sapiens) | [16]

C#CC(C)(C)NC(=O)c1cc(Cl)cc(Cl)c1
inactive: [1] | [11] | [4] | [5] | [6] | [8] | [9] | [10] | Aromatase (Homo sapiens) | [16]
active: [3] 68.6 µM

ClCc1cccnc1
not listed: [7] | [11] | [17] | [18] | [19]
inactive: all other assays above

CN(C)CCO
not listed: [4] | [7] | [11] | [17] | [18] | [19]
inactive: all other assays above

c1cc2c3c(cccc3c1)CC2
inactive and 61.1 µM (active): [11]
not listed: [2] | [4]
inactive: all other assays above

C=CCO
inactive: [1] | [2] | [3] | [4] | [5] | [6] | [9] | [10] | Aromatase (Homo sapiens) | [16]

CCNc1nc(NC(C)(C)C)nc(SC)n1
active: [3] 60.3 µM | [11] 54.5 µM
not listed: [2] | [7] | [17] | [18] | [19]
inactive: all other assays above

CC(C)C1(C)N=C(c2nc3ccccc3cc2C(=O)O)NC1=O (centres undefined)
not listed: [4] | [7] | [11] | [17] | [18] | [19]
inactive: all other assays above

CC(C)C#N
inactive: [1] | [2] | [3] | [5] | [6] | [8] | [9] | [10] | Aromatase (Homo sapiens) | [16]

Cc1ccc(N)cc1N
active: [11] 17.2 µM
not listed: [2] | [3] | [4] | [17] | [18] | [19]
inactive: all other assays above

OC(O)C(Cl)(Cl)Cl
not listed: [11] | [12] | [13] | [14] | [15] | [17] | [18] | [19]
inactive: all other assays above

CCCC1COC(Cn2cncn2)(c2ccc(Cl)cc2Cl)O1 (centres undefined)
active: [2] 55.5 µM and 12.2 µM | [3] 27.8 µM and 19.3 µM | [17] 49.9 µM and 43.6 µM | [15] 27.8 µM and 68.6 µM | Aromatase (Homo sapiens) 31.2 µM and 24.3 µM
not listed: [4] | [7] | [11] | [14] | [19]
inactive: all other assays above

CCCCOC(=O)c1ccccc1C(=O)OCCCC
77 µM (active) and inactive: [14]
active: [2] 24.3 µM
not listed: [4] | [7] | [11] | [17] | [18] | [19]
inactive: all other assays above

CN=C=S
not listed: [6] | [7] | [11] | [17] | [18] | [19]
inactive: all other assays above

C=CC(N)=O
inactive: [1] | [5] | [6] | [12] | [9] | [13] | [14] | [15] | [10] | Aromatase (Homo sapiens) | [16]

CC(C)(C)OOC(=O)c1ccccc1
not listed: [11] | [12] | [13] | [14] | [15] | [17] | [18] | [19]
inactive: all other assays above

CCCCCCCCCl
not listed: [4] | [7] | [9] | [11] | [17] | [18] | [19]
inactive: all other assays above

ClCCBr
not listed: [4] | [11] | [17] | [18] | [19]
inactive: all other assays above

Nc1ccc(Oc2ccc(N)cc2)cc1
inactive: [1] | [3] | [5] | [6] | [9] | [10] | [16]
active: Aromatase (Homo sapiens) 54.5 µM

CCCCN(CCCC)SN(C)C(=O)Oc1cccc2c1OC(C)(C)C2
inactive: [1] | [4] | [5] | [9] | [13] | [15] | [10] | Aromatase (Homo sapiens) | [16]
inactive and 54.5 µM (active): [14]
active: [2] 30.6 µM | [3] 48.6 µM
inactive and 24.3 µM (active): [6]

[O-][Cl+2]([O-])O
not listed: [2] | [3] | [7] | [8] | [11] | [17] | [18] | [19]
inactive: all other assays above

From PubChem BioAssay (Tox21)
